Measured values as given in PubChem BioAssay (EPA / NIEHS).
Records with an inconclusive call do not appear. Where a structure was tested more than once in an assay, its records may differ in their call. Active and inactive are the calls of the source. The calls were made as follows, unless noted: active = hit-call score of the fitted dose curve at least 0.9, where 1 is the maximum; inactive = score below 0.9.

Experiments:
CD69, CD69 (gene 969) = assay: BSK_LPS_CD69: BioMAP Diversity Plus: LPS Assay for CD69 Biomarker Activity (AID 2284303); conditions: primary human HUVEC with PBMC
Procedure, shortened: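 Human umbilical vein endothelial cells co-cultured with PBMC under LPS stimulation, chemical exposure 24 h; cell-surface CD69 measured by ELISA and fitted in the positive direction versus DMSO.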

[1] = IUF_NPC2a_radial_glia_migration_120hr: Leibniz Research Institute for Environmental Medicine (IUF) 120-hour Neural Progenitor Cell Migration Assay for Radial Glia Migration (NPC2a) (AID 2284298)
Procedure, shortened: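 In this multiplexed test, fetal hNPC spheres migrate radially on poly-D-lysine/laminin in N2 medium (37C, 5% CO2, pH 7.2-7.6) under continuous compound exposure over five days. Migration is scored at 120 h from automated Hoechst nuclear imaging.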

[2] = IUF_NPC2a_radial_glia_migration_72hr: Leibniz Research Institute for Environmental Medicine (IUF) 72-hour Neural Progenitor Cell Migration Assay for Radial Glia Migration (NPC2a) (AID 2284299)
Procedure, shortened: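 Human fetal cortex (GW 16-19) neural progenitor spheres, 0.3 mm, plated on poly-D-lysine/laminin in N2 differentiation medium with compound from day 0. Radial glia migration distance (um, sphere core edge to migration edge) measured manually in four directions on 72 h brightfield images; well mean used.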

[3] = IUF_NPC2b_neuronal_migration_120hr: Leibniz Research Institute for Environmental Medicine (IUF) 120-hour Neural Progenitor Cell Migration Assay for Neuron Migration (NPC2b) (AID 2284300)
Protocol: IUF_NPC2-5 is a cell-based, multiplexed assay that uses hNPC, a human primary neural progenitor cells, with measurements taken at 72 or 120 hours after chemical dosing in a 96-well plate. Human neural progenitor cells (hNPC) are generated from human fetal brain cortex at gestational week (GW) 16-19. In the neural progenitor cell migration and differentiation assay (NPC2-5), hNPCs grown as spheres are plated on an extracellular matrix and migrate and differentiate out of the sphere core. The processes radial glia migration, neuronal and oligodendrocyte migration as well as neuronal differentiation, neuronal morphology and oligodendrocyte differentiation are studied using automated phase contrast imaging and automated fluorescence imaging in combination with high content image analysis. In parallel, the cell viability is assessed using an alamar blue viability assay and the cytotoxicity using a lactate dehydrogenase dependent membrane integrity assay.IUF_NPC2b_neuronal_migration_120hr is one of 12 assay components measured from the IUF_NPC2-5 assay. Neuronal migration distance at 120 hr is the mean distance of all neurons from the edge of the sphere core to each individual neuron (see IUF_NPC3_neuronal_differentiation_120hr). Neuronal migration is normalized to radial glia migration distance at 120 hr.Data from the IUF_NPC2b_neuronal_migration_120hr component was analyzed at the endpoint IUF_NPC2b_neuronal_migration_120hr in the positive analysis fitting direction relative to DMSO as the negative control and baseline of activity. Using a type of migration reporter, gain or loss-of-signal activity can be used to understand developmental effects.
Culture protocol: After the cell expansion period the cells are cultured for up to four weeks in which they are passaged every week as described in 3.6. Between one to three days after passaging spheres at a size of 0.3 mm are picked for the test method. […] Therefore, half of the test condition solution (e.g. solvent control or compound dilution) is replaced by freshly prepared test condition solution.Test Method: Migration distance and cytotoxicity is determined after 72 hours based on brightfield images of each well. […] On the ICC images, migration after 120 hours, neuronal and oligodendrocyte number, neuronal morphology and neuron/oligodendrocyte specific migration is assessed. immunocytochemical staining (ICC) generates an image for each sphere. The plates are scanned using an automated high content imaging device and all nuclei and their positions are determined automatically based on their intensity and size. […]

[4] = IUF_NPC3_neuronal_differentiation_120hr: Leibniz Research Institute for Environmental Medicine (IUF) 120-hour Neuronal Differentiation Assay (NPC3) (AID 2284301)
Procedure, shortened: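 Single 0.3 mm neurospheres from human fetal cortex were plated in differentiation medium containing test compound. Medium was half-replaced on day 3. After 120 h cells were fixed, immunostained and imaged, and neuronal fraction was scored against DMSO control.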

[5] = IUF_NPC4_neurite_length_120hr: Leibniz Research Institute for Environmental Medicine (IUF) 120-hour Neuronal Morphology Assay for Neurite Length (NPC4) (AID 2284302)
Procedure, shortened: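 Read-out is mean neurite length in µm of TUBB3-positive neurons, skeletonized from high-content fluorescence images after 120 h. Single 0.3 mm primary human neural progenitor spheres differentiated on poly-D-lysine/laminin under continuous compound exposure; DMSO was baseline.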

[6] = IUF_NPC5_oligodendrocyte_differentiation_120hr: Leibniz Research Institute for Environmental Medicine (IUF) 120-hour Oligodendrocyte Differentiation Assay (NPC5) (AID 2284304; active = hit-call score of the fitted dose curve at least 0.9, where 1 is the maximum;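 also: share of O4-positive cells among Hoechst nuclei found by CNN image analysis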)
Procedure, shortened: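 Human primary NPC neurospheres migrating and differentiating on laminin for 120 h under continuous compound exposure (serial dilution, solvent control). Endpoint: percent O4+ oligodendrocytes among Hoechst nuclei, detected by CNN image analysis, with DMSO as negative control.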

[7] = IUF_NPC4_neurite_area_120hr: Leibniz Research Institute for Environmental Medicine (IUF) 120-hour Neuronal Morphology Assay for Neurite Area (NPC4) (AID 2284305; active = hit-call score of the fitted dose curve at least 0.9, where 1 is the maximum)
Procedure, shortened: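 Neurite area is read out as the mean pixel area, excluding nuclei, of skeletonized TUBB3-positive neurons imaged after 120 h. Primary human neural progenitor spheres differentiated on poly-D-lysine/laminin with compound present from day 0. Activity was referenced to DMSO controls.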

[8] = IUF_NPC2-5_cytotoxicity_72hr: Cytotoxicity Assessment at 72 hours in the Leibniz Research Institute for Environmental Medicine (IUF) Neural Progenitor Cell Migration and Differentiation Assay for Cytotoxicity (NPC2-5) (AID 2284306; active = hit-call score of the fitted dose curve at least 0.9, where 1 is the maximum;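 also: LDH release into supernatant measured by resorufin fluorescence marking membrane damage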)
Procedure, shortened: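 Membrane integrity loss was scored from fluorescence (RFU) of resorufin generated by LDH in culture supernatant, 72 h after dosing. Differentiating human progenitor spheres received seven serial compound concentrations alongside a solvent control.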

[9] = IUF_NPC2-5_cytotoxicity_120hr: Cytotoxicity Assessment at 120 hours in the Leibniz Research Institute for Environmental Medicine (IUF) Neural Progenitor Cell Migration and Differentiation Assay (NPC2-5) (AID 2284307; active = hit-call score of the fitted dose curve at least 0.9, where 1 is the maximum;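 as to AC50: LDH released into supernatant as membrane damage marker via resorufin fluorescence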)
Procedure, shortened: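 Fluorescence (RFU) from LDH-driven resazurin reduction in medium supernatants measured loss of membrane integrity after 120 h of compound exposure of differentiating primary human neural progenitor spheres on an extracellular matrix.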

With `CC(CN=Cc1ccccc1O)N=Cc1ccccc1O` (stereo unspecified) the outcome (CD69, CD69 (gene 969)) was “inactive”.

In the case of `CC1(C)CCC[C@]2(C)[C@H]3CCO[C@]3(C)CC[C@@H]12`, the outcome (CD69, CD69 (gene 969)) is reported as “inactive”.

With `CCCCCCC(CO)CCCC` (stereo unspecified) the outcome (CD69, CD69 (gene 969)) was “inactive”.

For `COCCc1ccc(OCC(O)CNC(C)C)cc1` (stereo unspecified), the outcome [1] was “inactive”, the outcome [2] was “inactive” and the outcome [3] was “inactive”. The outcome [4] was “inactive”, the outcome [5] was “inactive” and the outcome [6] was “inactive”. The outcome [7] was “inactive”, the outcome [8] was “inactive” and the outcome [9] was “inactive”.

For `C=CC(C)(O)CCC=C(C)C` (stereo unspecified), the outcome (CD69, CD69 (gene 969)) was “inactive”.

For `CCOC(=O)C(C#N)=C(c1ccccc1)c1ccccc1`, the AC50 (CD69, CD69 (gene 969)) was 27900 nM (active) and the outcome (CD69, CD69 (gene 969)) was “inactive”.

In the case of `O=CN1CCOCC1`, the outcome (CD69, CD69 (gene 969)) is reported as “inactive”.

For `COCCOCCOCCO`, the outcome [1] was “inactive”, the outcome [2] was “inactive” and the outcome [3] was “inactive”. For the same compound, the outcome [4] was “inactive”, the outcome [6] was “inactive” and the outcome [7] was “inactive”. For the same compound, the outcome [8] was “inactive” and the outcome [9] was “inactive”.

In the case of `Oc1c(Cl)cc(Cl)c(Cl)c1Cc1c(O)c(Cl)cc(Cl)c1Cl`, the AC50 [1] is reported as 272 nM (active), the AC50 [2] is reported as 380 nM (active) and the AC50 [3] is reported as 566 nM (active). For the same compound, the AC50 [4] was 472 nM (active), the AC50 [5] was 168 nM (active) and the AC50 [6] was 75.1 nM (active). For the same compound, the AC50 [7] was 264 nM (active), the AC50 [8] was 702 nM (active) and the AC50 [9] was 295 nM (active).

For `O=C(Nc1ccc2c(O)c(N=Nc3ccc(N=Nc4ccc(S(=O)(=O)O)cc4)cc3)c(S(=O)(=O)O)cc2c1)c1ccccc1`, the outcome (CD69, CD69 (gene 969)) was “inactive”.

For `CN(C)CCOC(C)(c1ccccc1)c1ccccn1` (stereo unspecified), the outcome [1] was “inactive”, the outcome [2] was “inactive” and the outcome [3] was “inactive”. The outcome [4] was “inactive”, the outcome [5] was “inactive” and the outcome [8] was “inactive”. The outcome [9] was “inactive”.
